Rows were chosen to be rich in hits. Some 12% of all compounds tested hit in one or more screens of this group.
JMJD2A Tudor = qHTS Assay for Inhibitors of JMJD2A-Tudor Domain. AlphaScreen JMJD2A-Tudor / H3K4me3 peptide binding. 390,000 compounds, 4.4% hits. Lysine-specific demethylase 4A (Homo sapiens), O75164. AID 504339, 2011. Potency, µM (doses to about 114 µM), inactives show at the highest dose activity change, negative = inhibition, actives largely listed as inhibitors; note: % is set by controls: 0 for no effect and ±100 for the full control effect; nearly all actives have a fitted effect of over 50% in size
Target sequence (O75164 whole entry, looked up, the tested form may be a part): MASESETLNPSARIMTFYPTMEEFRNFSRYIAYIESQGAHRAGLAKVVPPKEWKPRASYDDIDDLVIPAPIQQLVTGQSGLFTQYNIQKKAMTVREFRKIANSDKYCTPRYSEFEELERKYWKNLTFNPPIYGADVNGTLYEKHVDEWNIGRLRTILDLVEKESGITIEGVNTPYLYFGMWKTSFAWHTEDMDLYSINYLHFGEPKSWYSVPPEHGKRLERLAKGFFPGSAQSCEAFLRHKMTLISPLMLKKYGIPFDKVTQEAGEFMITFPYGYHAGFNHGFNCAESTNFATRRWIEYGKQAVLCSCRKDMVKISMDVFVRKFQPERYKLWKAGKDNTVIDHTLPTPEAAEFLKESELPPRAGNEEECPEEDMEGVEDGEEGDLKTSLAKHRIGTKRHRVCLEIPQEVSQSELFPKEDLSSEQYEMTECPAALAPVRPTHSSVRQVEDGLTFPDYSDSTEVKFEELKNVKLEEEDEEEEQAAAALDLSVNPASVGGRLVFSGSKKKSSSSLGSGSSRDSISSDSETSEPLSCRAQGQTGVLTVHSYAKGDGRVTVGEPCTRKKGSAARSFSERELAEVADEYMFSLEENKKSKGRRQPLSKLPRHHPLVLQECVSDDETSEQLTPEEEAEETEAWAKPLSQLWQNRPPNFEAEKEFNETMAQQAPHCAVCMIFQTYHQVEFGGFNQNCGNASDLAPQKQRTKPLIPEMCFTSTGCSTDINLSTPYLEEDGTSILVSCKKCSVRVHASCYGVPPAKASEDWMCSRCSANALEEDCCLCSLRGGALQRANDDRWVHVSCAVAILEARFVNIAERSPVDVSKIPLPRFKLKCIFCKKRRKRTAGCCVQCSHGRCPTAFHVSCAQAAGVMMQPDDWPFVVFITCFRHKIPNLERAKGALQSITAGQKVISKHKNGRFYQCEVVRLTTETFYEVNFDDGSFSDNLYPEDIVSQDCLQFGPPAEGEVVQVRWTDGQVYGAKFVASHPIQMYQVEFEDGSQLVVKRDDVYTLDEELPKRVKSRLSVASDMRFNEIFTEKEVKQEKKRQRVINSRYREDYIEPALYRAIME
Sfp inh = qHTS Assay for Inhibitors of Bacillus subtilis Sfp phosphopantetheinyl transferase (PPTase) | 4'-phosphopantetheinyl transferase ffp (Bacillus subtilis), Q9F4F7 | Biochemical Sfp PPTase activity, qHTS | Potency, µM, for inactives: largest response in the series, negative = inhibition, usual class: inhibitors | 310,000 compounds, 3.5% hits | AID 1490, 2009;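 note: the enzyme is Sfp with the accession as filed and its product quenches rhodamine fluorescence; 0% = enzyme reaction without inhibitor and -100% = no enzyme wells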
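With Hepes-Na pH 7.6 buffer containing 10 mM MgCl2, Sfp (15 nM) modified BHQ-2-YbbR (12.5 uM) using rhodamine-CoA (5 uM). Two reads 30 minutes apart at 525/598 nm yielded each well's rate.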
PLK1 PBD inh = qHTS for Inhibitors of PLK1-PDB (polo-like kinase 1 - polo-box domain): Primary Screen | Serine/threonine-protein kinase PLK1 (Homo sapiens), P53350 | Plk1 PBD binding of FITC phosphopeptide, fluorescence polarization | Potency, µM, inactives show max response, negative = inhibition, most hits filed as inhibitors | 360,000 compounds, 2.8% hits; note: series mostly up to about 57 µM; % is set by controls: 0 for no effect and ±100 for the full control effect; nearly all actives have a fitted effect of over 65% in size
HP1b chromo inh = HTS for Inhibitors of HP1-beta Chromodomain Interactions with Methylated Histone Tails; Chromobox protein homolog 1 (Homo sapiens), P83916; AlphaScreen HP1-beta / biotin-H3K9me3 peptide binding; Potency, µM (top dose mostly 114 µM), without a hit: top-dose activity change, negative = inhibition, hits mostly inhibitors; 390,000 compounds, 0.56% hits; AID 540317, 2011; note: nearly all actives have a fitted effect of over 70% in size
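Compound inhibition of the preformed complex between 50 nM HP1-beta and 50 nM biotinylated H3K9me3 peptide was read by AlphaScreen. Buffer was PBS pH 7.4 with 0.01% Tween-20. Incubations ran 30 min at room temperature, with 10 ug/mL donor/acceptor beads.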
G9a block = qHTS Assay for Inhibitors of Histone Lysine Methyltransferase G9a; Histone-lysine N-methyltransferase EHMT2 (Homo sapiens), Q96KQ7; G9a H3K9 monomethylation, AlphaScreen, 2 h; Potency, µM (series often up to 102 µM), inactives show top-dose activity, negative = inhibition, hits mostly inhibitors; 350,000 compounds, 8.8% hits; note: % is set by controls: 0 for no effect and ±100 for the full control effect; nearly all actives have a fitted effect of over 75% in size
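G9a (20 nM) preincubated 15 min RT with compounds, then 500 nM biotinylated H3K9 peptide and 20 uM SAM added; 2 h RT reaction. Monomethyl-H3K9 product detected by AlphaScreen with anti-H3K9me1 antibody, streptavidin donor and anti-rabbit IgG acceptor beads.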
BAZ2B inh = qHTS Assay for Inhibitors of BAZ2B; Bromodomain adjacent to zinc finger domain protein 2B (Homo sapiens), Q9UIF8; AlphaScreen BAZ2B-H3K14Ac peptide displacement; Potency, µM (top dose mostly 114 µM), for the others: at the top dose activity change, negative = inhibition, most hits filed as inhibitors; 360,000 compounds, 4.4% hits; AID 504333, 2011; note: % is set by controls: 0 for no effect and ±100 for the full control effect; nearly all actives have a fitted effect of over 60% in size
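AlphaScreen luminescence quantifies BAZ2B engagement of H3K14Ac peptide; the protein and biotinylated peptide are both at 50 nM final, buffer PBS pH 7.4 with 0.01% Tween-20, all steps at room temperature.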
Active calls of the source: *; ? = inconclusive; . = no result given; ! = not confirmed by another sample; [ ] = remark or other dose. Calls come from the whole dose curve; as a rule, active = well fitted curve in the direction sought with a large enough effect; inconclusive = small, poorly fitted or top-dose-only effect, or another doubt; inactive = no such curve, though single readings can be large; an effect the other way counts as inactive or inconclusive. Potency is the fitted concentration of half-maximal effect.

SMILES	JMJD2A Tudor	Sfp inh	PLK1 PBD inh	HP1b chromo inh	G9a block	BAZ2B inh
O=C(Cc1ccccc1)N/N=C/c1ccc(S(=O)(=O)O)o1	-21%	2%	-10%	40%	.	2%
COc1ccc(CNc2ccc3c(c2)CCC3)cc1Br	-24%	-9%	5%	15%	35µM*	-26%
COc1ccc(CN(CCc2ccccc2)Cc2ccccc2)cc1OC	10µM*	-36%	-8%	?	?	79µM*
COCc1cc(C)nc2sc(C(=O)Nc3ccc(OC(F)(F)F)cc3)c(N)c12	2%	.	.	41%	0%[59 µM]	3%
CCCCCCN1C[C@@H](O)[C@H](n2cc(COC(=O)c3ccccc3)nn2)C[C@@H]1c1ccc(OC)cc1	.	.	-13%	.	.	.
COC(=O)[C@@]1(Cc2ccccc2)[C@H]2c3cc(C(=O)N(C)C)n(CCF)c3C[C@H]2CN1C(=O)c1ccccc1	.	28%	.	.	.	.
O=[N+]([O-])c1cc(Cl)ccc1Nc1nc(Nc2ccc(Cl)cc2[N+](=O)[O-])nc(N2CCOCC2)n1	-29%[57.1 µM]	.	.	-9%[57 µM]	.	.
COc1cccc(-n2c(C)cc(/C=C3/C(=N)N4C(=NC3=O)SN=C4S(C)(=O)=O)c2C)c1	?	-4%	19µM*	-11%	45µM*	56µM*
NNC(=O)c1cc2c(ccc3ccccc32)o1	-19%	1%	-22%	-4%	44%[59 µM]	6%
COc1cc2cc(C(=O)N3CCOCC3)cc(-c3ccc(C)cc3)c2cc1OC	-33%	-15%	-6%	9%	?	-18%
O=C(O)c1ccc(-n2nc(C(F)(F)F)cc2-c2cccs2)cc1	1%	4%	1%	38%	1%	-16%
CCOc1ccccc1NC(=O)COc1coc(CN2CCc3ccccc3C2)cc1=O	-23%	.	-24%	30%	8%[0.501 µM]	?
CCOC(=O)CSc1nc2sc(C(=O)O)c(C)c2c(=O)[nH]1	-6%	13%	1%	33%	79µM*	3%
CCc1ccc(NC(=O)CN2C(=O)c3ccccc3Sc3ccc(C(=O)N4CCCC4)cc32)cc1	-12%	.	.	3%	-31%[59 µM]	-15%
CC(=O)OC[C@@H]1O[C@@H](O/N=C2/C[C@@H](O)[C@@H](O)[C@@H]3[C@@H]4C(=O)N(C(C)(C)C)C(=O)[C@H]4CC[C@@H]23)[C@H](OC(C)=O)[C@H](OC(C)=O)[C@@H]1OC(C)=O	.	15%	.	.	.	.
CCOc1ccc(N=Nc2ccc(N)cc2N)cc1	.	-10%	.	.	?	.
NCCCN(Cc1ccc(Cl)cc1)c1ccc(Br)cn1	-15%	.	.	20%	.	.
COc1ccc(/C=N/n2cncn2)cc1COc1ccc(NC(C)=O)cc1	50µM*	-6%	27µM*	-4%	2%[12.7 µM]	7%
Cc1ccc(C(=O)N/N=C/c2nc3ccccc3n2C)cc1	63µM*	-26%	-14%	47%	33%[12.7 µM]	?
O=c1c2oc3ccccc3c2n(Cc2ccccc2F)c(=O)n1Cc1ccccc1	-13%	.	.	19%	-32%[59 µM]	-11%
CN(C)C=Nc1nonc1-c1ncn[nH]1	2.5µM*	?	-6%	10%	22µM*	-10%
O=[N+]([O-])c1ccc(/C=N/NC(=S)Nc2ccccc2C(F)(F)F)o1	-35%	-27%	?	?	20µM*	?
CC1(C)Cc2nc3oc4c(=S)nc[nH]c4c3cc2CO1	25µM*	22µM*	-25%	25%	45µM*	7%
O=C(CN1CCN(CC(=O)Nc2ccccc2F)CC1)Nc1ccc2c(c1)OCCO2	-10%	24%	-13%	20%	35µM*	-16%
COCCC(=O)Nc1ccc2c(c1)CN(C(=O)c1ccc(CSC)o1)CC2	-12%	1%	?	74%	50µM*	7%
SMILES	JMJD2A Tudor	Sfp inh	PLK1 PBD inh	HP1b chromo inh	G9a block	BAZ2B inh
CCc1ccc(N2C(=O)Cc3c2nc(N)c(C#N)c3N)cc1	-23%	4%	-6%	11%	15%[12.7 µM]	-30%
COc1cccc(-n2c(SCC(=O)Nc3nnc(C)s3)nc3c([nH]c4ccccc43)c2=O)c1	50µM*	.	.	26%[57 µM]	3%[59 µM]	2%
CN(Cc1cccs1)C(=O)CN1CCN(S(=O)(=O)c2ccc3c(c2)OCCCO3)CC1	-8%	.	-7%	17%	45µM*	1%
Cc1ccc(S(=O)(=O)N2[C@@H](c3ccc(Br)cc3)C(C(=O)O)=CC[C@H]2c2ccc(C(C)C)cc2)cc1	?	.	30µM*	11%	.	.
CCOC(=O)C1=C(N)N2C(=O)CSC2=C(C(=O)OC)C1	-30%	56µM*	-18%	38%	50µM*	?
O=C(CSc1nnc(-c2cccnc2)o1)c1cc2ccccc2oc1=O	-20%	?	-5%	11%	?	-6%
CCC(CC)C1=NN2C(=N)/C(=C/c3ccc(OC(=O)c4ccco4)cc3)C(=O)N=C2S1	?	-2%	30µM*	27%	8%	-25%
Cc1cc(-c2n[nH]c(=S)n2-c2ccc(F)cc2)nn1C	25µM*	-16%	-17%	25%	?	-6%
O=Cc1s/c(=N\S(=O)(=O)c2ccccc2)n(CCCCl)c1Cl	-17%	-64%	4.7µM*	38%	45µM*	-16%
Cc1cc(NS(=O)(=O)c2ccc(NC(=O)c3cc(-c4ccccc4Cl)nc4ccccc34)cc2)no1	-31%	10%	67µM*	19%	?	-25%
CCc1noc(C)c1C(=O)NNC(=O)c1cc(OC)c(OC)c(OC)c1	1%	.	-2%	29%	6.3µM*	3%
O=C(COc1coc(CN2CCc3ccccc3C2)cc1=O)N1CCOCC1	-4%	.	-11%	38%	45µM*	0%
CCOc1ccccc1C(=O)NCC(c1ccc(N(C)C)cc1)N1CCc2ccccc21 (centres undefined)	10µM*	.	.	?	13µM*	5.6µM*
c1ccc2c(N3CCCCC3)ncnc2c1	12%	-26%	-4%	36%	-29%[12.7 µM]	-28%
O=C(Cc1c(O)c2ccccc2[nH]c1=O)NCc1ccccc1F	-5%	-9%	-2%	17%	71µM*	-2%
COc1cc(C2c3c([nH]c(=O)[nH]c3=O)Nc3ccc4ccccc4c32)cc(OC)c1OC (centres undefined)	?	56µM*	?	71µM*	?	56µM*
Cc1ccc(C)c(NC(=O)CCN2CCN(c3ccccc3F)CC2)c1	-5%	12%	-13%	25%	-9%[2.33 µM]	1%

High-throughput results from PubChem.
